From PubChem BioAssay (NCATS)
Values without a mark were called inactive. Calls of active or inactive are those of the source. Calls follow the shape of the dose curve; as a rule, active = well fitted curve in the direction sought with a large enough effect; inconclusive = small, poorly fitted or top-dose-only effect, or another doubt; inactive = no such curve, though single readings can be large; an effect the other way counts as inactive or inconclusive.

system: not listed separately; assay: Validation qHTS assay for inhibitors of Activation Induced Cytidine Deaminase (AID): UDG Counterscreen signal (AID 1347427); conditions: biochemical UDG counterscreen, fluorescence signal; series mostly up to 115 µM; activity, negative = inhibition: at the top concentration; as to activity, negative = inhibition: 0% is about no effect
Procedure, shortened: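 Fluorescence at 560 nm excitation, 665 nm emission reports UDG signal after 250 mM NaOH (2x) addition and 30 min. Enzymes (AID 1 uM, UDG 2 U/mL, at 4/3x) preincubated 10 min with compound, then 4 h with 4x 250 nM DJC20/DJC23 substrate at room temperature.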
Potency is read from the fitted curve at half-maximal effect.

Row | SMILES | activity, negative = inhibition [%] | Potency
1 | O=C(CCCN1CCC(O)(c2ccc(Cl)cc2)CC1)c1ccc(F)cc1 | 10.5 | 
2 | Cc1cn([C@H]2C=C[C@@H](CO)O2)c(=O)[nH]c1=O | 23.1 | 
3 | Clc1ccc2nsnc2c1NC1=NCCN1 | 0.55 | 
4 | O=C(c1ccc(F)cc1)C1CCN(CCn2c(=O)[nH]c3ccccc3c2=O)CC1 | -1.06 | 
5 | CN(C)CCCN1c2ccccc2CCc2ccc(Cl)cc21 | -0.742 | 
6 | C[C@](N)(Cc1ccc(O)c(O)c1)C(=O)O | -5.45 | 
7 | CC[N+](CC)(CC)CCOc1cccc(OCC[N+](CC)(CC)CC)c1OCC[N+](CC)(CC)CC | 2.8 | 
8 | NC(=O)NO | 13.2 | 
9 | Clc1ccc2c(c1)C(N1CCNCC1)=Nc1ccccc1O2 | 12.6 | 
10 | CC(CCc1ccc(O)cc1)NCCc1ccc(O)c(O)c1 (stereo not given) | 10.5 | 
11 | COc1cc2nc(N(C)CCCNC(=O)C3CCCO3)nc(N)c2cc1OC (stereo not given) | 2.78 | 
12 | COc1ccc(C2CNC(=O)C2)cc1OC1CCCC1 (stereo not given) | 5.76 | 
13 | CN(Cc1cnc2nc(N)nc(N)c2n1)c1ccc(C(=O)N[C@@H](CCC(=O)O)C(=O)O)cc1 | 6.94 | 
14 | O=c1[nH]cc(F)c(=O)[nH]1 | 10.1 | 
15 | Clc1ccc(C(c2ccccc2Cl)C(Cl)Cl)cc1 (stereo not given) | 9.62 | 
16 | NC(=O)OCC(COC(N)=O)c1ccccc1 | 15.3 | 
17 | Nc1ccn([C@H]2CC[C@@H](CO)O2)c(=O)n1 | 15.8 | 
18 | Nc1c2c(nc3ccccc13)CCCC2 | 11.5 | 
19 | CN1CCN(CCCN2c3ccccc3Sc3ccc(Cl)cc32)CC1 | -7.51 | 
20 | CN1CCN2c3ccccc3Cc3ccccc3C2C1 (stereo not given) | 8.43 | 
21 | C[C@H]1c2cccc(O)c2C(O)=C2C(=O)[C@]3(O)C(O)=C(C(N)=O)C(=O)[C@@H](N(C)C)[C@@H]3[C@@H](O)[C@@H]21 | 10.5 | 
22 | COc1ccccc1OCCNCC(O)COc1cccc2[nH]c3ccccc3c12 (stereo not given) | 10.1 | 
23 | CCOC(=O)c1ncn2c1CN(C)C(=O)c1cc(F)ccc1-2 | 15.6 | 
24 | O=C1c2c(O)ccc(O)c2C(=O)c2c(NCCNCCO)ccc(NCCNCCO)c21 |  | 31.6 µM (active)
25 | CCC1(C)CC(=O)NC1=O (stereo not given) | 7.74 | 
26 | Cc1ccc(C(=O)Nc2ccc(S(=O)(=O)O)c3cc(S(=O)(=O)O)cc(S(=O)(=O)O)c23)cc1NC(=O)c1cccc(NC(=O)Nc2cccc(C(=O)Nc3cc(C(=O)Nc4ccc(S(=O)(=O)O)c5cc(S(=O)(=O)O)cc(S(=O)(=O)O)c45)ccc3C)c2)c1 | 6.97 | 
27 | CCc1cccc2c3c([nH]c12)C(CC)(CC(=O)O)OCC3 (stereo not given) | -1.02 | 

molecular target: Single-stranded DNA cytosine deaminase (Homo sapiens) (UniProt Q9GZX7); assay: Validation qHTS assay for inhibitors of Activation Induced Cytidine Deaminase (AID): AID signal (AID 1347429); conditions: Recombinant AID, FRET ssDNA deamination with UDG, fluorescence; series mostly up to 115 µM; activity change, negative = inhibition: at the top concentration; as to activity change, negative = inhibition: % is scaled to controls: 0 for no effect and ±100 for the full control effect
Procedure, shortened: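 Steps: dispense AID with UDG; pin-transfer compound up to 114 uM final; add DJC20/DJC23 substrate and hold 4 hr at room temperature; add NaOH, hold 30 min; read FRET signal (540/590 nm).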

Sequence of Single-stranded DNA cytosine deaminase (Homo sapiens) (Q9GZX7 whole entry, looked up): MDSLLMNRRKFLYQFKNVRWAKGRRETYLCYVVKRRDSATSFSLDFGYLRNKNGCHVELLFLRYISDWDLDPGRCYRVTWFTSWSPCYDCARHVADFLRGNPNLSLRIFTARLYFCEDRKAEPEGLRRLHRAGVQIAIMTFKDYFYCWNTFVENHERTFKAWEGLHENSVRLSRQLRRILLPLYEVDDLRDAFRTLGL

Row | SMILES | activity change, negative = inhibition [%] | Potency
28 | O=C(CCCN1CCC(O)(c2ccc(Cl)cc2)CC1)c1ccc(F)cc1 | 10.5 | 
29 | Cc1cn([C@H]2C=C[C@@H](CO)O2)c(=O)[nH]c1=O | 19.6 | 
30 | Clc1ccc2nsnc2c1NC1=NCCN1 | 31.8 | 
31 | O=C(c1ccc(F)cc1)C1CCN(CCn2c(=O)[nH]c3ccccc3c2=O)CC1 | 1.67 | 
32 | CN(C)CCCN1c2ccccc2CCc2ccc(Cl)cc21 | -5.78 | 
33 | C[C@](N)(Cc1ccc(O)c(O)c1)C(=O)O | 14.3 | 
34 | CC[N+](CC)(CC)CCOc1cccc(OCC[N+](CC)(CC)CC)c1OCC[N+](CC)(CC)CC | 12.9 | 
35 | NC(=O)NO | 17.7 | 
36 | Clc1ccc2c(c1)C(N1CCNCC1)=Nc1ccccc1O2 | 20.1 | 
37 | CC(CCc1ccc(O)cc1)NCCc1ccc(O)c(O)c1 (stereo not given) | 22.8 | 
38 | OCCN(CCO)c1nc(N2CCCCC2)c2nc(N(CCO)CCO)nc(N3CCCCC3)c2n1 | 1.96 | 
39 | COc1cc2nc(N(C)CCCNC(=O)C3CCCO3)nc(N)c2cc1OC (stereo not given) | 25.5 | 
40 | COc1ccc(C2CNC(=O)C2)cc1OC1CCCC1 (stereo not given) | 11.2 | 
41 | CN(Cc1cnc2nc(N)nc(N)c2n1)c1ccc(C(=O)N[C@@H](CCC(=O)O)C(=O)O)cc1 | 178 | 
42 | O=c1[nH]cc(F)c(=O)[nH]1 | 21 | 
43 | Clc1ccc(C(c2ccccc2Cl)C(Cl)Cl)cc1 (stereo not given) | 4.54 | 
44 | NC(=O)OCC(COC(N)=O)c1ccccc1 | 22.9 | 
45 | Nc1ccn([C@H]2CC[C@@H](CO)O2)c(=O)n1 | 20.1 | 
46 | Nc1c2c(nc3ccccc13)CCCC2 | 39.9 | 
47 | CN1CCN(CCCN2c3ccccc3Sc3ccc(Cl)cc32)CC1 | 31 | 
48 | CN1CCN2c3ccccc3Cc3ccccc3C2C1 (stereo not given) | 15 | 
49 | C[C@H]1c2cccc(O)c2C(O)=C2C(=O)[C@]3(O)C(O)=C(C(N)=O)C(=O)[C@@H](N(C)C)[C@@H]3[C@@H](O)[C@@H]21 | 28.6 | 
50 | COc1ccccc1OCCNCC(O)COc1cccc2[nH]c3ccccc3c12 (stereo not given) | 6 | 
51 | CCOC(=O)c1ncn2c1CN(C)C(=O)c1cc(F)ccc1-2 | 22.8 | 
52 | O=C1c2c(O)ccc(O)c2C(=O)c2c(NCCNCCO)ccc(NCCNCCO)c21 |  | 10 µM (active)
53 | CCC1(C)CC(=O)NC1=O (stereo not given) | 9.22 | 
54 | Cc1ccc(C(=O)Nc2ccc(S(=O)(=O)O)c3cc(S(=O)(=O)O)cc(S(=O)(=O)O)c23)cc1NC(=O)c1cccc(NC(=O)Nc2cccc(C(=O)Nc3cc(C(=O)Nc4ccc(S(=O)(=O)O)c5cc(S(=O)(=O)O)cc(S(=O)(=O)O)c45)ccc3C)c2)c1 |  | 11.2 µM (active)
55 | CCc1cccc2c3c([nH]c12)C(CC)(CC(=O)O)OCC3 (stereo not given) | 2.17 | 
